The text below walks through data of PubChem BioAssay (EPA / NIEHS).

The nature of assay [1]: CEETOX_H295R_MTT_cell_viability: Viability Assessment in the CeeTox HT-H295R MTT Assay (AID 2283718; active = hit-call score of the fitted dose curve at least 0.9, where 1 is the maximum; inactive = score below 0.9;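 as to AC50: curve fitted both ways so AC50 may mark viability loss or gain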). The gist of the method:
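MTT reduction (0.5 mg/ml, 4 h at 37 C; absorbance at 570 and 650 nm) gave viability as background-corrected percent change versus controls. H295R cells had 48 h forskolin (10 uM) prestimulation, then 48 h chemical exposure at 0.1% DMSO.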

Assay [2] deals with Luciferin 4-monooxygenase (Photinus pyralis) (UniProt P08659). Briefly: CCTE_Simmons_QuantiLum_inhib_2: CCTE's Firefly Luciferase Inhibition Assay, Simmons Lab (AID 2283767).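 As to AC50: potency for inhibitors that lower luciferase luminescence relative to DMSO.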 The gist of the method: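 Eight test concentrations, 5 nM up to 87.5 uM final, preincubated 30min at 37C in the dark with purified luciferase (0.5% DMSO final). Detection reagent (150uM D-luciferin, 147uM dATP, 75uM CoA, pH 7.8) injected per well before kinetic luminescence read; three replicates.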

The nature of assay [3]: ACEA_AR_agonist_AUC_viability: ACEA Biosciences xCELLigence Real-Time Cell Analysis on Androgen Receptor Agonism for Viability (AID 2283775).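 As to AC50: viability read 80 hours after compound addition.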 The gist of the method: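 22Rv1 cells; impedance growth kinetics; 8-pt 1:4 dilutions from 100 uM top final, ≤0.5% DMSO; n = 2; 80 h read; AUC viability, loss-of-signal vs DMSO.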
Assay [4] in a line: ACEA_AR_antagonist_AUC_viability: ACEA Biosciences xCELLigence Real-Time Cell Analysis on Androgen Receptor Antagonism for Viability (AID 2283776).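 Also: 22Rv1 human prostate cancer cells growing on impedance electrode plates; area under impedance growth curve at 80 h after dosing as viability; hits lower the growth signal relative to DMSO meaning cytotoxicity.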 The gist of the method:
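Impedance read-out (RT-CES): area under growth curve at 80 h post-dose, loss of signal scored vs DMSO baseline. 22Rv1 cells; 8-pt 1:4 series, top 100 uM final, ≤0.5% DMSO; biological duplicate.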

Assay [5] can be described thus: STM_H9_OrnCyssISnorm_ratio: Stemina devTOX quickPredict H9 human embryonic stem cell (hESC)-based Assay for Ornithine (ORN):Cystine (CYSS) Ratio (AID 2283714). The gist of the method: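 Ratio of internal-standard-normalized ornithine to cystine, measured by UPLC-HRMS in spent media from the last 24 h. H9 cells kept pluripotent, dosed 72 h with daily media and compound renewal; DMSO 0.1% serves as baseline.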

Assay [6] can be described thus: Tanguay_ZF_120hpf_ActivityScore_legacy: (Legacy) Oregon State University Tanguay Lab 120 Hour Post-fertilization zebrafish Assay Score for Activity (AID 2283742). The gist of the method:
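Binary scoring of mortality and morphology by brightfield at 24 and 120 hpf, summarised into one activity score from 18 components relative to DMSO. Wild-type Tropical 5D zebrafish, chorion removed at 4 hpf, static exposure 6–120 hpf, 28 °C.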

Assay [7] concerns the target zebrafish Estrogen Receptor (ESR1), esr1 (gene 259252) (UniProt P57717). As to the kind of experiment: ATG_zfER1_XSP1: Attagene TRANS-FACTORIAL Multi-Species (XSP1) HepG2 Assay for zebrafish Estrogen Receptor (ESR1) (AID 2283772). An outline of the steps:
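HepG2 cells transiently transfected with a GAL4-UAS reporter and chimeric zebrafish ER-Gal4, dosed 24 h with 3 nM 6-alpha-fluorotestosterone present. Reporter mRNA measured by RT-PCR and capillary electrophoresis; gain of signal versus DMSO.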

The test system of assay [8] is zebrafish Estrogen Receptor (ESR2B), gene 317733. As to the kind of experiment: ATG_zfER2b_XSP1: Attagene TRANS-FACTORIAL Multi-Species (XSP1) HepG2 Assay for zebrafish Estrogen Receptor (ESR2B) (AID 2283773). The gist of the method: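 Medium contained 3 nM 6-alpha-fluorotestosterone. Reporter mRNA induction by exogenous zebrafish ER2b-Gal4 chimera was read 24 h post-dose in transiently transfected HepG2 cells, using RT-PCR, fluorescent labelling, HpaI digestion and capillary electrophoresis.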

Assay [9] deals with frog Estrogen Receptor (ESR2), gene 100174814. As to the kind of experiment: ATG_frER2_XSP1: Attagene TRANS-FACTORIAL Multi-Species (XSP1) HepG2 Assay for frog Estrogen Receptor (ESR2) (AID 2283774). The gist of the method: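 Reporter mRNA from a multiplexed TRANS system, measured by RT-PCR with fluorescent labelling and capillary electrophoresis, 24 hours after chemical exposure. Human HepG2 liver cells carried exogenous frog ER-Gal4 chimera; medium included 3 nM 6-alpha-fluorotestosterone; increases versus DMSO analysed.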

Assay [10] concerns frog Estrogen Receptor (ESR1), gene 398734. Briefly: ATG_frER1_XSP1: Attagene TRANS-FACTORIAL Multi-Species (XSP1) HepG2 Assay for frog Estrogen Receptor (ESR1) (AID 2283777). The gist of the method: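 HepG2 cells transiently transfected with GAL4-UAS reporter units and frog ER–Gal4 chimera were dosed for 24 h with 3 nM 6-alpha-fluorotestosterone present. Reporter mRNA was measured by RT-PCR and capillary electrophoresis; gain of signal fitted versus DMSO.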

Structures are written as SMILES. Records with an inconclusive call do not appear. Activity calls are given as the source filed them. The calls were made as follows, unless noted: active = hit-call score of the fitted dose curve at least 0.9, where 1 is the maximum; inconclusive = response in the unintended direction; inactive = score below 0.9.

Sequence of Luciferin 4-monooxygenase (Photinus pyralis) (P08659 whole entry, looked up): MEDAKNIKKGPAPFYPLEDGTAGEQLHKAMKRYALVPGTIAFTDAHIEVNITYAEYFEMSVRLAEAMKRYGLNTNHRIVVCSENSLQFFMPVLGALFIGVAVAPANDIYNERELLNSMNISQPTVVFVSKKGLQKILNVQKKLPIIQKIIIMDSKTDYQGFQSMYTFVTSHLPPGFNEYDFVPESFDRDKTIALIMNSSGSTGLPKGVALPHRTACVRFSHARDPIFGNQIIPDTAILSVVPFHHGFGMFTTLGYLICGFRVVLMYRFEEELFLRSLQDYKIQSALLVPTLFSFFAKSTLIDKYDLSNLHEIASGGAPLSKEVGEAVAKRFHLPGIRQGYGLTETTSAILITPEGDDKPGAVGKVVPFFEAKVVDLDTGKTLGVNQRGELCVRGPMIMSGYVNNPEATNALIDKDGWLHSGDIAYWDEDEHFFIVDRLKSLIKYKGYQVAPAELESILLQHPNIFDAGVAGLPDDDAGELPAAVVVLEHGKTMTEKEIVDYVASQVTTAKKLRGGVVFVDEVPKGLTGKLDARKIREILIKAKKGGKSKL
Sequence of zebrafish Estrogen Receptor (ESR1), esr1 (gene 259252) (P57717 whole entry, looked up, the tested form may be a part): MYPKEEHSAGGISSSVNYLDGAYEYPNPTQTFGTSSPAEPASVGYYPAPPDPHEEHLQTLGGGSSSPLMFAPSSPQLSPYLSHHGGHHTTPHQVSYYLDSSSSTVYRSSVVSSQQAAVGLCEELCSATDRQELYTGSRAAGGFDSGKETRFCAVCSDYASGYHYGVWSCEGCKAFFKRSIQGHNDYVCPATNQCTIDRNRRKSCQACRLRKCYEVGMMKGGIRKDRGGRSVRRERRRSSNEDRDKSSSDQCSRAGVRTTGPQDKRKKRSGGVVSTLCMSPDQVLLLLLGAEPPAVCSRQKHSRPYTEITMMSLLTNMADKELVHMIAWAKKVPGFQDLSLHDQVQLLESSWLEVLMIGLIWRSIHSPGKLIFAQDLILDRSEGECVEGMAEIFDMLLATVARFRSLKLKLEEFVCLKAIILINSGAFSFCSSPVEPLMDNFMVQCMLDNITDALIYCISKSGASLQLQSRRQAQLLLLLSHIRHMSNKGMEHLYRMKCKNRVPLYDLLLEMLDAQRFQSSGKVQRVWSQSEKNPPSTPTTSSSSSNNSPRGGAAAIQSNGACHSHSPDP

Usually AC50 stands for the concentration giving half of the maximal activity seen. As for `COc1ccc(N=Nc2cc(C)c(N=Nc3ccc(S(=O)(=O)O)cc3)cc2OC)cc1`, the result in assay [1] was inactive. For the same molecule, the AC50 in assay [2] is 53.8 µM (active).
As to `CCc1cc(C(C)(C)C)c(O)c(C(C)(C)C)c1`, the outcome in assay [1], in assay [2], in assay [3] and in assay [4] was inactive.
As to `CCCCCC(C=O)=Cc1ccccc1`, in assay [2], the result was inactive.
The same measure, in the same setting: under `Oc1ccc2cc(SSc3ccc4cc(O)ccc4c3)ccc2c1` stands “inactive”.
With `CS(=O)(=O)OCCCCOS(C)(=O)=O`, in [5], the AC50 is 31.2 µM (active). Further, the outcome in [6], in assay [2], in [3] and in assay [4] was inactive.
On to `CC(C)NCC(O)COc1ccc(CC(N)=O)cc1` (stereo unspecified), for which the molecule was classed as inactive in [2] and in assay [3].
For the molecule `CC(C)(C)CC(C)(C)c1ccc(OCCOCC[N+](C)(C)Cc2ccccc2)cc1`, the outcome in assay [1] was inactive.
For the molecule `CCCCC(CC)COC(=O)c1ccc(O)cc1` (stereo unspecified), the molecule was called inactive in assay [2], in [7] and in [3]. Moreover, the AC50 is 3.67 µM (active) in assay [8], 860 nM (active) in [9] and 1.91 µM (active) in assay [10].
As to `CC1(C)C(=O)N(Cl)C(=O)N1Br`, the molecule was called inactive in [1] and in assay [3].
For `CCOC(=O)[C@@H](C)Oc1ccc(Oc2nc3ccc(Cl)cc3o2)cc1`, the result in assay [1] and in [4] was inactive. Further, the AC50 in assay [3] was 5.36 µM (active).
For the molecule `CCCCCCCCN1CCCC1=O`, in [1], the AC50 was 0.882 µM (active).
For the molecule `O=C(Nc1ccc2c(O)c(N=Nc3ccc(N=Nc4ccc(S(=O)(=O)O)cc4)cc3)c(S(=O)(=O)O)cc2c1)c1ccccc1`, the call in assay [1] and in [3] was inactive. In addition, the AC50 in assay [2] was 20.7 µM (active).
`CCOc1ccc(N=Nc2ccc(C=Cc3ccc(N=Nc4ccc(OCC)cc4)cc3S(=O)(=O)O)c(S(=O)(=O)O)c2)cc1`: the molecule was called inactive in assay [2].
As for `CCOc1ccccc1O`, the molecule was classed as inactive in [2] and in assay [3].
For `Cc1cc(S(=O)(=O)O)ccc1N=Nc1c(O)ccc2ccccc12`, the AC50 in assay [2] is 27.8 µM (active). In [3], the molecule was called inactive.
Take `O=C1c2ccccc2C(=O)c2c(O)ccc(O)c21`: in [5], the AC50 is 10 µM (active).
Consider `COc1ccc(CCN2CCC(Nc3nc4ccccc4n3Cc3ccc(F)cc3)CC2)cc1`, for which, in assay [1], the result was inactive.
Take `C=C1CC[C@H](O)C/C1=C/C=C1\CCC[C@]2(C)[C@@H]([C@H](C)/C=C/[C@H](C)C(C)C)CC[C@@H]12`: the AC50 in [1] was 83.4 µM (active). Moreover, the outcome in assay [2] and in assay [3] was inactive.
On to `CC(C)Nc1nc(N)nc(Cl)n1`, for which, in [1], the result was inactive.
As for `CC(CN=Cc1ccccc1O)N=Cc1ccccc1O` (stereo unspecified), the AC50 is 2.57 µM (active) in assay [1], 6.64 µM (active) in [3] and 4.63 µM (active) in assay [4]. Also, the molecule was called inactive in assay [2].
As to `Cc1cc(C)nc(NS(=O)(=O)c2ccc(N)cc2)n1`, the molecule was called inactive in [2].
As for `CC=Cc1ccc(OCC)c(O)c1`, the result in assay [1] was inactive.
As to `OCc1cccc(Oc2ccccc2)c1`, the molecule was called inactive in [1], in [3] and in assay [4].
Consider `COc1ccc(OC)c(N=Nc2c(O)ccc3ccccc23)c1`, for which the outcome in assay [1] was inactive.
With `C=C[Si]1(C)O[Si](C)(C=C)O[Si](C)(C=C)O[Si](C)(C=C)O1` (stereo unspecified), the outcome in assay [1] and in assay [4] was inactive.
`COCCc1ccc(OCC(O)CNC(C)C)cc1` (stereo unspecified): the result in assay [1] was inactive.
Regarding `CSCCC=O`, the call in assay [2] was inactive.
Take `CC=Cc1ccc(OC)c(OC)c1`: the outcome in [1] was inactive.
As to `Cc1ccc(S(=O)(=O)Oc2ccc(N=Nc3ccc(-c4ccc(N=Nc5c(O)ccc6cc(S(=O)(=O)O)cc(S(=O)(=O)O)c56)c(C)c4)cc3C)cc2)cc1`, the AC50 in assay [2] was 17.4 µM (active); in assay [3], 7.03 µM (active); in [4], 2.55 µM (active).
For `Nc1ccc(N)c2c1C(=O)c1ccccc1C2=O`, the call in [1] was inactive. Moreover, the AC50 is 9.05 µM (active) in assay [3] and 12.7 µM (active) in [4].
For the molecule `Cc1cc(=O)oc2cc(N(C)C)ccc12`, the result in assay [1] and in assay [3] was inactive. For the same molecule, the AC50 in assay [4] is 0.177 µM (active).
On to `CCC(C)c1cc([N+](=O)[O-])cc([N+](=O)[O-])c1OC(=O)OC(C)C` (stereo unspecified), for which, in assay [1], the outcome was inactive.
Turning to `C=CC(C)(O)CCC=C(C)C` (stereo unspecified), the result in assay [5] was inactive.
Turning to `BrCc1cccc(Oc2ccccc2)c1`, the call in [1], in [3] and in assay [4] was inactive.
On to `CCCCCCCCc1ccc(S(=O)(=O)O)cc1`, for which the molecule was called inactive in [2], in assay [3] and in [4].
In the case of `CCCCCCC(C)(C)S`, the molecule was classed as inactive in [3].
Take `O=C1OC[C@H](Cc2cccc(O)c2)[C@H]1Cc1cccc(O)c1`: the outcome in assay [2] was inactive. Besides, the AC50 in [4] is 8.21 µM (active).
Take `CCc1ccc(O)cc1`: the molecule was called inactive in assay [2], in [3] and in [4].
Take `O=C(O)c1ccc(O)cc1`: the outcome in assay [2], in assay [3] and in [4] was inactive.
`O=c1c(O)c(-c2ccc(O)cc2)oc2cc(O)cc(O)c12`: the AC50 was 34.3 µM (active) in assay [2] and 4.77 µM (active) in assay [4]. In [3], the call was inactive.
As to `CCC1(C)NC(=O)NC1=O` (stereo unspecified), the molecule was called inactive in assay [3] and in assay [4].
For `O=C(O)CCCCCCCCC(=O)O`, the call in [2] was inactive. The AC50 in assay [3] was 2.76 µM (active); in assay [4], 2.07 µM (active).
As to `O=CCc1ccccc1`, the outcome in assay [3] was inactive.
As for `[O-]n1ccccc1=S.[O-]n1ccccc1=S.[Zn+2]`, the outcome in [2] was inactive. Further, the AC50 is 11.8 µM (active) in assay [3] and 22.9 µM (active) in [4].
As for `CCCCCCC(=O)c1ccccc1`, the outcome in assay [3] was inactive.
As to `COc1ccccc1N=Nc1c(S(=O)(=O)O)cc2cc(S(=O)(=O)O)cc(NC(C)=O)c2c1O`, the AC50 in assay [2] is 13.8 µM (active). Further, the molecule was classed as inactive in assay [3] and in [4].
Regarding `O=[N+]([O-])c1ccc(O)cc1C(F)(F)F`, the AC50 is 12.3 µM (active) in assay [3] and 12.9 µM (active) in [4].
